The values that follow come from PubChem BioAssay (Tox21).

Assay [1] in a line: Nuclear factor erythroid 2-related factor 2/antioxidant responsive element (Nrf2/ARE) small molecule agonists: qHTS cell viability counter screen in human keratinocytes (AID 1919968; active = well fitted curve in the direction sought with a large enough effect in the repeat runs; an effect the other way counts as inactive or inconclusive; also: nearly all actives have a fitted effect of over 55% in size; also: potency is read from the fitted curve at half-maximal effect). The essentials:
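Cells of the KeratinoSens line were plated at 1,500 per well and left for 5 h before compound transfer from DMSO stocks. After a 23 h incubation (37 C, 5% CO2), CellTiter-Fluor was added. Signal was taken as fluorescence intensity 1 h later.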

Assay [2] is described as follows: Nuclear factor erythroid 2-related factor 2/antioxidant responsive element (Nrf2/ARE) small molecule agonists: luciferase reporter gene qHTS assay in human keratinocytes (AID 1919969). Also: nearly all actives have a fitted effect of over 35% in size. Also: potency is read from the fitted curve at half-maximal effect.
The target in assay [3] is Gonadotropin-releasing hormone receptor (Homo sapiens) (UniProt P30968). Briefly: Human gonadotropin-releasing hormone receptor (GnRHR) small molecule agonists, calcium flux assay in GnRHR-HEK293 cells (AID 1920063). Also: nearly all actives have a fitted effect of over 35% in size. The essentials:
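Compounds dissolved in DMSO are pin-transferred onto dye-loaded GnRHR-HEK293 cells, which were seeded 18 h before at 37 C/5% CO2. Calcium signal is read as fluorescence intensity at 1 s intervals for 3 min.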

Assay [4] deals with KiSS-1 receptor (Homo sapiens) (UniProt Q969F8). Briefly: Human kisspeptin (KISS1R) small molecule agonists, calcium flux assay in KISS1R-HEK293 cells (AID 1920064; active = well fitted curve in the direction sought with a large enough effect in the repeat runs; an effect the other way counts as inactive or inconclusive). Summed up: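 Cell line: HEK293, stable human KISS1R. Dye loading 1 h at 37 C after 18 h culture. Read: kinetic fluorescence, 480/540 nm, 3 min at 1 s intervals.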
The nature of assay [5]: G protein-coupled receptor (GPCR) small molecule agonists, calcium flux assay: HEK293 wild type cell line counter screen (AID 1920065). The essentials: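 Tox21 10K compounds, 15 concentrations each in triplicate, pin-transferred in DMSO onto dye-loaded cells; kinetic read at 480/540 nm for 3 min, 1 s intervals.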
A short description of assay [6]: p53 small molecule agonists, cell-based qHTS assay with human liver microsomes (AID 1963577).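 Also: p53 response element beta-lactamase reporter cells with liver microsomes plus NADPH.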 The essentials: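 p53RE-bla cells; 5 h settle, 37 C/5% CO2; cpd + HLM 0.5 mg/mL + NADPH 0.5 mg/mL (final); 16 h 37 C; LiveBLAzer 2 h RT dark; fluorescence readout.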
Assay [7] can be described thus: p53 small molecule agonists, cell-based qHTS assay with rat liver microsomes (AID 1963578). Summed up: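 Rat liver microsome activation: microsomes 0.5 mg/mL, NADPH 0.5 mg/mL final; p53RE-bla cells, 16 h 37 C; LiveBLAzer readout, 2 h RT dark.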
Assay [8] can be described thus: p53 small molecule agonists, cell-based qHTS assay with human liver microsomes: qHTS cell viability counter screen (AID 1963579). Also: nearly all actives have a fitted effect of over 45% in size. The essentials:
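Luminescent CellTiter-Glo read-out, 30 min at room temperature, gauged cytotoxicity in p53RE-bla cells exposed 16 h at 37 C to DMSO-dissolved compounds with metabolic activation by human liver microsomes and NADPH, each 0.5 mg/mL final.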

Assay [9] can be described thus: p53 small molecule agonists, cell-based qHTS assay with rat liver microsomes: qHTS cell viability counter screen (AID 1963580). Also: nearly all actives have a fitted effect of over 45% in size. Summed up: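 Counter screen for cytotoxicity under metabolic activation: rat liver microsomes and NADPH, 0.5 mg/mL final each, added with compounds to p53RE-bla HCT-116 cells; 16 h at 37 C, then ATP luminescence read.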
A short description of assay [10]: p53 small molecule agonists, cell-based qHTS assay (AID 1963582; active = well fitted activation curve with a large enough effect in the signal ratio in the repeat runs, not every such curve was filed as active; the % refers to the signal ratio). Summed up: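 16 h compound exposure (37 C) of p53 response element–bla cells, preceded by 5 h recovery at 37 C/5% CO2; read-out via LiveBLAzer B/G FRET substrate, 2 h RT, fluorescence intensity.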
Assay [11] has as its target 5-hydroxytryptamine receptor 2A (Homo sapiens) (UniProt P28223). Description: 5-hydroxytryptamine receptor 2A (HTR2A) small molecule antagonists, cell-based qHTS assay (AID 1963586). Also: nearly all actives have a fitted effect of over 45% in size. Summed up: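 CHO cells stably expressing human HTR2A were plated for 18 h at 37 C, then loaded with calcium dye for 1 h. Compounds were preincubated 5 min at room temperature before DOI (4 nM solution) was added. Kinetic fluorescence was read for 3 min.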

Assay [12] shares this target. Description: 5-hydroxytryptamine receptor 2A (HTR2A) small molecule agonists, cell-based qHTS assay (AID 1963587). Also: nearly all actives have a fitted effect of over 30% in size. The essentials:
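HTR2A-CHO cells, plated 18 h at 37 C/5% CO2, dye-loaded 1 h at 37 C; compounds in DMSO added by pin tool (agonist mode). Intracellular calcium flux read as kinetic fluorescence on FDSS over 2 min at 1 s intervals.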

Assay [13] addresses Muscarinic acetylcholine receptor M1 (Homo sapiens) (UniProt P11229). Description: Cholinergic receptor muscarinic 1 (CHRM1) small molecule antagonists, cell-based qHTS assay (AID 1963588). Also: nearly all actives have a fitted effect of over 40% in size. The essentials: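 Compounds were tested at 15 concentrations in three independent runs. Dye-loaded CHRM1-CHO cells were exposed 5 min at room temperature before stimulation by acetylcholine added at 50nM. Intracellular calcium was read kinetically on FDSS for 3 min.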

Assay [14] shares this target. Briefly: Cholinergic receptor muscarinic 1 (CHRM1) small molecule agonists, cell-based qHTS assay (AID 1963589). Also: nearly all actives have a fitted effect of over 35% in size. The essentials: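 Homogeneous fluorescence calcium flux, agonist mode. Human M1-expressing CHO cells; compound dosed at 15 concentrations, three independent runs; signal sampled every 1 sec.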
Assay [15] in a line: cAMP Responsive Elements (CRE) small molecule agonists, cell-based qHTS assay (AID 1963590). Summed up: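 HEK 293T cells stably bearing CRE-bla were plated at 2,000 cells per well and rested 18 h. Compounds, positive controls or DMSO were added for 3 h at 37 C. LiveBLAzer B/G substrate was then loaded for 2 h at room temperature.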
Assay [16] is described as follows: cAMP Responsive Elements (CRE) small molecule antagonists, cell-based qHTS assay (AID 1963591; active = well fitted inhibition curve with a large enough effect in the signal ratio in the repeat runs, not every such curve was filed as active; the % refers to the signal ratio). Summed up: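 First, CRE-bla HEK293T cells settled 18 h at 37 C. Next, compound and 0.25 uM final NKH477 were applied for 3 h. Last, LiveBLAzer B/G substrate was loaded for 2 h at room temperature.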
Assay [17] deals with Beta-2 adrenergic receptor (Homo sapiens) (UniProt P07550). Description: Adrenergic beta2 receptor (ADRB2) small molecule antagonists, cell-based qHTS assay (AID 1963592). Also: series mostly up to about 92 µM; nearly all actives have a fitted effect of over 50% in size. Summed up:
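Assay format: CHO-ADRB2 cells, 18-20hr seeding at 37C/5% CO2, then compound plus 1nM isoproterenol agonist mix for 0.5hr RT. Homogeneous time-resolved fluorescence cAMP detection after 1hr, expressed as 665/615 nm ratio.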

The target in assay [18] is D(2) dopamine receptor (Homo sapiens) (UniProt P14416). Briefly: Dopamine D2 receptor (DRD2) small molecule antagonists, cell-based qHTS assay (AID 1963595; active = well fitted inhibition curve with a large enough effect in the signal ratio in the repeat runs, with a control signal flat; the % refers to the signal ratio). Summed up: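 HEK293 cells stably expressing DRD2 were preincubated with 0.1 mM Ro20-1724, then with compound for 10 min at room temperature. Cells were stimulated with 200 nM NKH477 plus 12 nM quinpirole for 30 min, and cAMP was read by HTRF.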

The nature of assay [19]: p53 small molecule agonists, cell-based qHTS assay: qHTS cell viability counter screen (AID 1963581). Also: nearly all actives have a fitted effect of over 45% in size. Summed up:
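ATP content measured by luminescence in HCT-116 p53RE-bla cells treated 16 h at 37 C, same wells as the reporter screen.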

In assay [20] the target is D(2) dopamine receptor (Homo sapiens) (UniProt P14416). Briefly: Dopamine D2 receptor (DRD2) small molecule agonists, cell-based qHTS assay (AID 1963594). Also: nearly all actives have a fitted effect of over 35% in size. Summed up:
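HEK293 cells stably expressing DRD2 were cultured 24 h at 37 C, then given Ro20-1724 (0.1 mM final) and compounds for 10 min at room temperature. NKH477 (200nM) was then added for 30 min. cAMP was read by HTRF.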

Each structure is given as a SMILES string. Several values for one entry are separate records, joined by “and”; a condition that tells them apart may be missing. Equal entries are not always repeated. Records with an inconclusive call do not appear. Activity calls are given as the source filed them. Unless noted, calls follow the shape of the full dose curve.

Beta-2 adrenergic receptor (Homo sapiens), sequence (P07550 whole entry, looked up): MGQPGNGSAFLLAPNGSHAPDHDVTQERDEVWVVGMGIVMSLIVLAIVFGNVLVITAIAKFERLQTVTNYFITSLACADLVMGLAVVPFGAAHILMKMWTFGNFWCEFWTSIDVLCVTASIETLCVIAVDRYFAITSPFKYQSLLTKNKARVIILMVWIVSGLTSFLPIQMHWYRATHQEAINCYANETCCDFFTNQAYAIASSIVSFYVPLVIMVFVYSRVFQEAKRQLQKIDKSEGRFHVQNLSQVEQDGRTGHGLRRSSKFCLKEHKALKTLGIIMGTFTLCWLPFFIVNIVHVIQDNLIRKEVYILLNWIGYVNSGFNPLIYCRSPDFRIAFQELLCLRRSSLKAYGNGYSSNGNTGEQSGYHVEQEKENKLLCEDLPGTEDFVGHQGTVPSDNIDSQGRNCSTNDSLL
Gonadotropin-releasing hormone receptor (Homo sapiens), sequence (P30968 whole entry, looked up): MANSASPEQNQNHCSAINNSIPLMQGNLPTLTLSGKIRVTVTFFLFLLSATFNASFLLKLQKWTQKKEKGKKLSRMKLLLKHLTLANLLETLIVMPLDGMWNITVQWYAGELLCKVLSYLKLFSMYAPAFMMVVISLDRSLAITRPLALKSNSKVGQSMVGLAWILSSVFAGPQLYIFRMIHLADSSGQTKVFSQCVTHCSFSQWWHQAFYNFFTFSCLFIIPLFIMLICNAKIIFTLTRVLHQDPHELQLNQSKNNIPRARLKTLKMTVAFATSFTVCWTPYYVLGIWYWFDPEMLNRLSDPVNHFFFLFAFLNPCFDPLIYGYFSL
KiSS-1 receptor (Homo sapiens), sequence (Q969F8 whole entry, looked up): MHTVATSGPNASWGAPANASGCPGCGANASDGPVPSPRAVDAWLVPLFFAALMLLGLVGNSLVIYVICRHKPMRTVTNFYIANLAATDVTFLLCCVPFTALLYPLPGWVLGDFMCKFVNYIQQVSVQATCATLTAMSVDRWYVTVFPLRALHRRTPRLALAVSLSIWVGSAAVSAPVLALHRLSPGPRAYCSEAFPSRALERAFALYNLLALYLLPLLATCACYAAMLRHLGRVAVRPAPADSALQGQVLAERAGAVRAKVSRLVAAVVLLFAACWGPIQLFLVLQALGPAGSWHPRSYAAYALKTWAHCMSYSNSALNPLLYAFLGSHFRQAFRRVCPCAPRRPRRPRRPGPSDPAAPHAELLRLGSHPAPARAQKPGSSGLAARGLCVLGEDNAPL
5-hydroxytryptamine receptor 2A (Homo sapiens), sequence (P28223 whole entry, looked up): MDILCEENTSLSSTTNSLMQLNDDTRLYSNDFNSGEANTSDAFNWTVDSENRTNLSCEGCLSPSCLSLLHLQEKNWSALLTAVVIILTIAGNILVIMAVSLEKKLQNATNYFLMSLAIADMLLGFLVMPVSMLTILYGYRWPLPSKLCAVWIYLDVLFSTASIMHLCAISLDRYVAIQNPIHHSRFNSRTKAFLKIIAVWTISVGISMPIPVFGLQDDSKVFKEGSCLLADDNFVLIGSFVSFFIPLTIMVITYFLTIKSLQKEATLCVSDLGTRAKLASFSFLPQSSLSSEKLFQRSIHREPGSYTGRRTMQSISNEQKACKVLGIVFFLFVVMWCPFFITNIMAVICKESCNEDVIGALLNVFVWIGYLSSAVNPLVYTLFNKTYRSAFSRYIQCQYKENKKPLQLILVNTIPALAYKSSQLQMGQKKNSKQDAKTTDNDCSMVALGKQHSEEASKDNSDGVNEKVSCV
D(2) dopamine receptor (Homo sapiens), sequence (P14416 whole entry, looked up): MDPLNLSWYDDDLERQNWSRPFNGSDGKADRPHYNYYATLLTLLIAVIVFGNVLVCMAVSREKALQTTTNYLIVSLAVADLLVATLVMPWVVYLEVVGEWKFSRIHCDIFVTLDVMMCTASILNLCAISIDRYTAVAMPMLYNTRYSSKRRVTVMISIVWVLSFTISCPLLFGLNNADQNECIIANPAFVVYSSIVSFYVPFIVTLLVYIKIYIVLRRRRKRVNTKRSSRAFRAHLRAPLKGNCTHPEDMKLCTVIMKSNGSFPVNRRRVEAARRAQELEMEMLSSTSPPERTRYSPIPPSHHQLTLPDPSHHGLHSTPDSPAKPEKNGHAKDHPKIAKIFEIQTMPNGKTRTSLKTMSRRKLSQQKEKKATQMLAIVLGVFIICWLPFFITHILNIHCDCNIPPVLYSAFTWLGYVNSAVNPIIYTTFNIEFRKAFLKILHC
Muscarinic acetylcholine receptor M1 (Homo sapiens), sequence (P11229 whole entry, looked up): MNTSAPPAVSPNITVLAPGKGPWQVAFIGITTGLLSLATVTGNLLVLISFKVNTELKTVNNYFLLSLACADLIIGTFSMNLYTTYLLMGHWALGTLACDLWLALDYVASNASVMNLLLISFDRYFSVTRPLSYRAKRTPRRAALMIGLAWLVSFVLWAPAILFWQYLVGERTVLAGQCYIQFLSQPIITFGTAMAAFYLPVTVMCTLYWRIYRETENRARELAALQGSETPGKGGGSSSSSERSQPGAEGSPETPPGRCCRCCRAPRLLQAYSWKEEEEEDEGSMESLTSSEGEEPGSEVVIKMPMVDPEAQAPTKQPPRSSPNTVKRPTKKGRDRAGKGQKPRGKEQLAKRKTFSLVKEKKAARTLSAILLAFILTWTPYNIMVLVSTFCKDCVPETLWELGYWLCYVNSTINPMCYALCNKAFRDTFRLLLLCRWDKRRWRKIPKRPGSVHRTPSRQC

For the molecule `Nc1ccc(-c2ccc(N)cc2)cc1`, the Potency entry in [1], in assay [2], in [3], in assay [4], in assay [5] and in assay [6] was “inactive” throughout. Also, the Potency entry in assay [7], in assay [8], in assay [9], in [10], in assay [11] and in assay [12] was “inactive” each time. For the same molecule, the Potency result in assay [13], in [14], in assay [15], in assay [16], in assay [17] and in assay [18] was “inactive” each time.

For the molecule `CC(C)(O)C(=O)Nc1ccc([N+](=O)[O-])c(C(F)(F)F)c1`, the Potency entry in [1], in assay [2], in assay [3], in assay [4], in assay [5] and in [6] was “inactive” in each case. Also, the Potency result in assay [7], in [8], in assay [9], in [19], in assay [11] and in assay [12] was “inactive” throughout. The Potency result in assay [13], in [16], in assay [17], in [20] and in [18] was “inactive” throughout.

Consider `Nc1ccc(Cc2ccc(N)cc2)cc1`, for which the Potency result in assay [1], in [2], in [3], in assay [4], in assay [5] and in assay [6] was “inactive” in each case. In addition, the Potency result in [7], in assay [8], in assay [9], in [19], in assay [15] and in assay [16] was “inactive” throughout. For the same molecule, the Potency entry in assay [17], in assay [20] and in assay [18] was “inactive” throughout.

Consider `O=C(O)c1nn(Cc2ccc(Cl)cc2Cl)c2ccccc12`, for which the Potency entry in assay [1], in [2], in assay [3], in [4], in [5] and in assay [6] was “inactive” in each case. The Potency entry in [7], in [8], in [9], in assay [19], in assay [12] and in assay [13] was “inactive” in each case. Besides, the Potency entry in assay [17], in [20] and in assay [18] was “inactive” throughout.

As to `CC(C)(c1ccc(OCC2CO2)cc1)c1ccc(OCC2CO2)cc1` (stereo not drawn), the Potency was 49.2 µM (active) in assay [1]; 27.7 µM (active) and 27.3 µM (active) in [2]. Further, the Potency entry in [3], in [4], in assay [5], in [6], in assay [7] and in [8] was “inactive” in each case. For the same molecule, the Potency entry in assay [9], in assay [19], in [12], in assay [13], in assay [14] and in [15] was “inactive” in each case. The Potency result in [17], in assay [20] and in assay [18] was “inactive” in each case.

Consider `N#CCNCC#N`, for which the Potency result in assay [1], in [2], in [3], in [4], in [5] and in assay [6] was “inactive” each time. The Potency result in assay [7], in [8], in assay [9], in assay [10], in [11] and in assay [12] was “inactive” in each case. Moreover, the Potency entry in [13], in assay [14], in assay [15], in assay [16], in [17] and in [18] was “inactive” each time.

For the molecule `NNC(=S)NN`, the Potency was 6.28 µM (active) and 30.6 µM (active) in assay [1]; 2.5 µM (active) in [2]. Besides, the Potency result in assay [3], in [4], in assay [5], in assay [6], in [7] and in assay [8] was “inactive” each time. The Potency result in [9], in [10], in assay [11], in assay [12], in [13] and in [14] was “inactive” throughout. Moreover, the Potency entry in assay [15], in assay [17], in [20] and in assay [18] was “inactive” each time.
